The whole screen tested about 290,000 compounds, of which about 2,600 (0.9%) were called active. Many of the other results were omitted from the sample, so actives are more common in it than they were. Unmarked numbers belong to inactive results.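 How the source made its calls: active means inhibition above the mean of all tested compounds plus 3 SD, cutoff set per screening run (cut at about 7.5% in these data); inactive means the rest.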
Each molecule was assayed on VIM-2 metallo-beta-lactamase (Pseudomonas aeruginosa) (assay: inhibition of VIM-2 nitrocefin hydrolysis – biochemical, epi-absorbance readout, Pseudomonas aeruginosa enzyme, primary screen (AID 1527;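 further: red hydrolysis product quenches plate fluorescence so inhibitors raise well fluorescence; 0% = enzyme with DMSO and 100% = DMSO without enzyme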)). Conditions: purified VIM-2, nitrocefin hydrolysis, epi-absorbance fluorescence; at 5.6 µM; active compounds read high.
For CCc1cc(=O)oc2cc(C)cc(OC(C)C(=O)O)c12 (stereo not drawn), the inhibition was -2.35%.
O=C(Oc1c(-c2ccco2)oc2ccccc2c1=O)c1cccnc1 was tested, and the inhibition was 0.08%.
COc1ccc(Cc2nnc(NS(=O)(=O)Cc3ccccc3)s2)cc1 was tested, and the inhibition was 13.9% (active).
Work on C/C(=N\Nc1ncc(Cl)cc1Cl)c1cccs1 yielded an inhibition of -1.51%.
CC(C)n1c(COc2ccccc2)nc2ccccc21 gave an inhibition of -2.15%.
Molecule CNC(=O)c1ccsc1NC(=O)c1ccc(S(=O)(=O)N2CCc3ccccc32)cc1 has an inhibition of -1.27%.
For O=c1[nH]c(-c2ccccc2)c(-c2ccccc2)[nH]1, the inhibition was 13.9% (active).
In the case of COc1ccc(-c2nn(C)c(=O)c3ccccc23)cc1NC(=O)COc1ccccc1, the inhibition is reported as 3.19%.
Work on Cc1ccn2c(c1)nc(=O)c1cc(S(=O)(=O)N3CCC(C)CC3)ccc12 yielded an inhibition of 3.01%.
Cc1ccc2c(=O)cc(C(=O)NCCc3ccc(S(N)(=O)=O)cc3)oc2c1C was tested, and the inhibition was 5.69%.
With Cc1ccc2nc(C)c3c(c2c1)N(c1ccccc1)CC3 the inhibition was 14.6% (active).
COc1ccc(CSc2nnnn2-c2ccc(C(=O)O)cc2)cc1 gave an inhibition of -2.38%.
Molecule Cc1cccc(OCC(=O)NCC(=O)N/N=C/c2ccc(N(C)C)cc2)c1 has an inhibition of 0.77%.
Molecule COCCNC(=O)c1ccc(-n2c(SCc3cccnc3)nc3ccccc3c2=O)cc1 has an inhibition of -1.16%.
COc1ccc(/C=N/Nc2nc3ccccc3o2)cc1OC showed an inhibition of -2.44%.
For Cc1cccn2c(=O)c3cc(C(=O)NCC4CCCO4)c(=N)n(Cc4ccc(F)cc4)c3nc12 (stereo not drawn), the inhibition was 5.79%.
COc1ccccc1NC(=O)c1cc(N2C(=O)C3C4CCC(C4)C3C2=O)ccc1Cl (stereo not drawn) gave an inhibition of -0.65%.
For CCn1c(SCC(=O)Nc2ccc3c(c2)OCCO3)nnc1C(C)C, the inhibition was -1.97%.
With O=C(NCCCN1CCOCC1)c1cc2c(s1)CCC2 the inhibition was -5.51%.
Work on CCOC(=O)C1(Cc2ccccc2C)CCCN(S(C)(=O)=O)C1 (stereo not drawn) yielded an inhibition of 2.72%.
CNC(=O)c1ccsc1NC(=O)c1ccc(S(=O)(=O)N2CCOCC2)cc1 was tested, and the inhibition was 18.2% (active).
In the case of O=C(NC(=S)Nc1ccccc1C(=O)O)c1ccc(-c2ccc(Br)cc2)o1, the inhibition is reported as 19.4% (active).
Work on c1ccc(-c2cc(-c3ccccc3)[nH]n2)cc1 yielded an inhibition of -2.1%.
In the case of Cn1c(-c2sccc2OCc2cccc(C(F)(F)F)c2)n[nH]c1=S, the inhibition is reported as 27% (active).
CNC[C@H](CC1CCCCC1)NC[C@H](NCCC1CCCC1)[C@H](C)O was tested, and the inhibition was 2.09%.
For C=CCn1c(-c2ccccc2OCC)n[nH]c1=S, the inhibition was 25.3% (active).
With COc1cccc(NC(=O)C2CCCN(c3ncnc4c3nc3n4CCCCC3)C2)c1 (stereo not drawn) the inhibition was -0.06%.
Molecule CCc1nc2oc3ccccc3c(=O)c2c(=O)n1Cc1ccc(OC)cc1 has an inhibition of -2.13%.
Cc1cccn2c(=O)c3cc(C(=O)NCCN4CCOCC4)c(=N)n(Cc4cccnc4)c3nc12 gave an inhibition of 4.67%.
With CCCCn1c(SCC(=O)N2CCOCC2)nc2c1c(=O)n(C)c(=O)n2C the inhibition was 1.45%.
For COCCCC1CCN(C(=O)C2CCC(=O)N(C3CCCCCC3)C2)CC1 (stereo not drawn), the inhibition was -3.17%.
With Cc1cc(Cl)ccc1OCCCC(=O)NCc1ccncc1 the inhibition was -1.05%.
CCCn1c(SCC(=O)c2ccc3c(c2)OCCO3)nnc1C(C)C was tested, and the inhibition was 9.77% (active).
O=C(CN1CCN(S(=O)(=O)c2cc(Cl)ccc2Cl)CC1)c1ccc(O)c(O)c1 was tested, and the inhibition was 2.29%.
For COCCNc1ccc(-c2n[nH]c(=O)c3ccccc23)cc1[N+](=O)[O-], the inhibition was 10.5% (active).
With O=S(=O)(c1ccc(Br)cc1)N1CCC(c2nc3ccccc3[nH]2)CC1 the inhibition was -4.39%.
Work on Cc1nn(-c2cc(Cl)ccc2N)c(=O)c2ccccc12 yielded an inhibition of -2.2%.
For CN1CCN(c2ccc(NC(=O)COc3ccc(Cl)cc3Cl)cc2)CC1, the inhibition was 11.7% (active).
O=Cc1c(Nc2ccccc2Cl)nc2ccccn2c1=O gave an inhibition of 0.26%.
Cc1ccc(Cl)cc1-c1ccc(/C=N/n2cnnc2)o1 was tested, and the inhibition was 27.4% (active).
For Cc1occc(=O)c1OCc1ccc(F)cc1, the inhibition was -1.42%.
For COc1cccc(NC(=O)C(=O)c2cn(CC(=O)N3CCOCC3)c3ccccc23)c1, the inhibition was 1.81%.
COc1ccc(CCn2c(=N)c(C(=O)NCc3ccco3)cc3c(=O)n4cccc(C)c4nc32)cc1 was tested, and the inhibition was -1.42%.
In the case of CN(C)/C=C1/C(=O)Nc2ccccc21, the inhibition is reported as -0.22%.
Work on CN1CCN(c2cc3c(cc2F)c(=O)c(C(=O)O)cn3CCF)CC1 yielded an inhibition of -0.28%.
For CC(CCc1ccccc1)NC(=O)c1cnc(Cl)c(Cl)c1 (stereo not drawn), the inhibition was -3.59%.
For Cc1cccc(NC(=S)NC(=O)c2ccc(Br)o2)c1, the inhibition was -1.38%.
With CN1CCC(OC(=O)COc2ccc(Cl)cc2Cl)CC1 the inhibition was 4.57%.
COc1cc(NC(=O)C2=C(C)OCCS2)c(Cl)cc1C(=O)NCCN1CCN(C)CC1 was tested, and the inhibition was 25.9% (active).
Cc1cc2c(cc1C)N(Cc1ccccc1)C1=NCCCN12 was tested, and the inhibition was 8.88% (active).
C=CCc1ccc(OCCOc2cccc(/C=N/n3cnnc3)c2)c(OC)c1 gave an inhibition of 0.81%.
O=C(CCC(=O)N/N=C/c1ccc(Br)o1)N/N=C/c1ccc(Br)o1 was tested, and the inhibition was -1.34%.
Molecule O=S(=O)(Nc1cccc(-n2cnnn2)c1)c1cnc(Cl)c(Cl)c1 has an inhibition of -1.96%.
O=C(O)CCCn1c(=O)c2cccn2c2ccc(F)cc21 showed an inhibition of -1.43%.
For CC(C)(C)NC(=O)CSC(=Nc1ccccc1F)NC#N, the inhibition was -1.17%.
With Cc1cccn2cc(-c3cccc(S(=O)(=O)N4CCCCC4)c3)nc12 the inhibition was -0.51%.
With O=C1C2C3C=CC(C4CC34)C2C(=O)N1/N=C/c1ccc(-c2ccccc2[N+](=O)[O-])o1 (stereo not drawn) the inhibition was -0.54%.
Molecule CCc1cc(C(N)=O)c(NC(=O)c2ccc(OC)cc2)s1 has an inhibition of -2.73%.
For O=C(NCCN1CCOCC1)c1cc(-c2cccs2)nc2ccccc12, the inhibition was -0.14%.
COc1ccccc1N1CCN(c2nc(C)cc(=O)[nH]2)CC1 gave an inhibition of -1.83%.
In the case of Cc1cc(=O)oc2c(C)c(OCC(=O)NCCN3CCOCC3)ccc12, the inhibition is reported as 5.03%.
In the case of CCc1nc(Nc2ccc(NC(C)=O)cc2)c2oc3ccccc3c2n1, the inhibition is reported as 9.84% (active).
Work on CC(=O)c1nc2ccccc2n1Cc1ccccc1 yielded an inhibition of -0.19%.
COc1ccc(C)cc1S(=O)(=O)N(CC(=O)Nc1cccc([N+](=O)[O-])c1)c1ccc(C)cc1 showed an inhibition of -0.96%.
In the case of Cc1cc([N+](=O)[O-])c(-c2ccc(/C=N/n3cnnc3)o2)cc1Cl, the inhibition is reported as 40.1% (active).
With Cc1cc(S(=O)(=O)NCc2ccccn2)c(Cl)cc1Cl the inhibition was -1.51%.
With Oc1ccc(-c2cccc(-c3ccc(O)cc3)c2)cc1 the inhibition was -2.2%.
O=C(CCl)NNc1nc(-c2ccccc2)c2cc(Cl)ccc2n1 was tested, and the inhibition was -3.67%.
For O=C1c2ccccc2C(=O)c2c1cccc2N1CCN(CCO)CC1, the inhibition was 8.84% (active).
For Clc1ccc(C2=CSC3=Nc4cccc5cccc(c45)N23)cc1, the inhibition was 1.95%.
CCCn1c(SCC(N)=O)nnc1C(C)C showed an inhibition of -1.77%.
Work on COc1ccc(-c2cc(C(=O)N(C)Cc3ccc(OC)c(OC)c3OC)c3ccccc3n2)cc1OC yielded an inhibition of -3.53%.
With CCCC1=Nc2cc(C(=O)NCCN3CCCC3)ccc2Sc2ccccc21 the inhibition was -3.66%.
For CCN(CC)C(=O)CSC(Nc1cccc(F)c1)=C(C#N)C#N, the inhibition was -4.85%.
In the case of CNC(=O)c1cc2c(ccc3ccccc32)oc1=N, the inhibition is reported as 0.24%.
For CC(Nc1nc(N2CCCC2)nc2ccccc12)c1ccccc1 (stereo not drawn), the inhibition was 10.3% (active).
In the case of O=C(NCCCN1CCOCC1)c1cnn2c(-c3ccccc3)cc(-c3ccccc3)nc12, the inhibition is reported as 23.4% (active).
CC(=O)Nc1ccccc1Sc1ccc2c3c(cccc13)C(=O)N(c1ccc(C)cc1)C2=O showed an inhibition of -3.98%.
With COc1cccc2c(=O)n(CC(=O)N3CCCCCC3)ccc12 the inhibition was 1.04%.
With CCSc1nc2sc3c(c2c(=O)[nH]1)CC(C)(C)OC3 the inhibition was 0.86%.
CCc1cc(=O)oc2c(C)c(OCC(=O)NCCN3CCOCC3)ccc12 was tested, and the inhibition was 6.89%.
For O=C(NCCCc1ccccc1)C1CCC(=O)N(CCc2ccc(Cl)cc2)C1 (stereo not drawn), the inhibition was -1.97%.
Molecule CCCc1ccc(OCC(=O)NNC(=S)NC(=O)c2ccco2)cc1 has an inhibition of -2.04%.
O=C(N/N=C/c1cccc([N+](=O)[O-])c1)C1CC(=O)N(c2ccc(Br)cc2)C1 (stereo not drawn) was tested, and the inhibition was -1.97%.
Molecule Cc1cc(=O)oc2c(C)c(OC(C)C(=O)NC3CCN(Cc4ccccc4)CC3)ccc12 (stereo not drawn) has an inhibition of 2.37%.
CCC(=O)NCc1cc(-c2nn(C)c(=O)c3ccccc23)ccc1OC showed an inhibition of 1.81%.
Work on Brc1ccccc1C1N=C(c2ccccc2)NO1 (stereo not drawn) yielded an inhibition of -2.78%.
For CCOCCCNc1c(CC)c(C)c(C#N)c2nc3ccccc3n12, the inhibition was 12.7% (active).
Cc1nc(/N=C(\N)NC(=O)NC2CCCCC2)nc2ccccc12 gave an inhibition of -2.89%.
Molecule Cc1cc(C)n2nc(C(=O)NC(C)(C)C)nc2n1 has an inhibition of -3.78%.
In the case of O=C(COc1ccccc1[N+](=O)[O-])NC1CC1, the inhibition is reported as -2.67%.
CCN(CCn1cccn1)Cc1nc(-c2ccc(C(=O)OC)cc2)no1 showed an inhibition of 0.55%.
Molecule COC(=O)c1ccc(NC(=O)c2cc3c(CO)cnc(C)c3oc2=Nc2cccc(C(N)=O)c2)cc1 has an inhibition of -0.03%.
